# PubChem BioAssay (NCATS)
# Results filed as inconclusive are left out. Where a call stands in place of a potency, no number is given. Values without a mark were called inactive. Calls of active or inactive are those of the source. Calls follow the shape of the dose curve; as a rule, active = well fitted curve in the direction sought with a large enough effect; inconclusive = small, poorly fitted or top-dose-only effect, or another doubt; inactive = no such curve, though single readings can be large; an effect the other way counts as inactive or inconclusive. Where a SMILES comes first, the peptide text is derived from it. [ ]: non-standard residue; d: D form. dPhe(4-Cl) = N[C@H](Cc1ccc(Cl)cc1)C(=O)O; d2Nal = N[C@H](Cc1ccc2ccccc2c1)C(=O)O; dCit = NC(=O)NCCC[C@@H](N)C(=O)O; d3Pal = N[C@H](Cc1cccnc1)C(=O)O
# Experiments:
# [1] = test system: HaCat; experiment: Cytotoxic Profiling of Annotated Libraries Using Quantitative High-Throughput Screening (AID 1296008); settings: Five cell lines viability, CellTiter-Glo ATP luminescence, 48-72 h; max response: stronger effect = lower value; also: nearly all actives have a fitted effect of over 60% in size
# Method in brief: (§1)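 Cytotoxicity was measured as CellTiter-Glo ATP luminescence, read after 10 min at room temperature. Compound treatment of the cells lasted 48 or 72 hr at 37 degrees Celsius in a qHTS format.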
# [2] = test system: KB-3-1; experiment: as above; settings: Five cell lines viability, CellTiter-Glo ATP luminescence, 48-72 h; max response: stronger effect = lower value
# Method in brief: as §1
# [3] = test system: NIH3T3; experiment: as above; settings: Five cell lines viability, CellTiter-Glo ATP luminescence, 48-72 h; max response: stronger effect = lower value
# Method in brief: as §1
# [4] = test system: C33A; experiment: Primary qHTS to identify gynecologic anti-cancer compounds using libraries of approved drugs and bioactive compounds (AID 1345084); settings: Gynecologic cancer cell panel viability, ATPlite luminescence, 48 h; series mostly up to 57.5 µM; also: nearly all actives have a fitted effect of over 55% in size; also: potency is read from the fitted curve at half-maximal effect
# Method in brief: (§2)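 ATP-based viability (ATPlite), 1,000 cells/well, 16 h pre-incubation, 48 h compound at 37 C, 5% CO2, 15 min RT before read.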
# [5] = test system: CAOV3; experiment: as above; settings: Gynecologic cancer cell panel viability, ATPlite luminescence, 48 h; series mostly up to 57.5 µM
# Method in brief: as §2
# [6] = test system: CASKI; experiment: as above; settings: Gynecologic cancer cell panel viability, ATPlite luminescence, 48 h; series mostly up to 57.5 µM
# Method in brief: as §2
# [7] = test system: Es-2; experiment: as above; settings: Gynecologic cancer cell panel viability, ATPlite luminescence, 48 h; series mostly up to 57.5 µM
# Method in brief: as §2
# [8] = test system: HeLa; experiment: as above; settings: Gynecologic cancer cell panel viability, ATPlite luminescence, 48 h; series mostly up to 57.5 µM
# Method in brief: as §2
# [9] = test system: Hek293T; experiment: as above; settings: Gynecologic cancer cell panel viability, ATPlite luminescence, 48 h, control line for the selectivity index; series mostly up to 57.5 µM
# Method in brief: as §2
# [10] = test system: JEG-3; experiment: as above; settings: Gynecologic cancer cell panel viability, ATPlite luminescence, 48 h; series mostly up to 57.5 µM
# Method in brief: as §2
# [11] = test system: OV90; experiment: as above; settings: Gynecologic cancer cell panel viability, ATPlite luminescence, 48 h; series mostly up to 57.5 µM
# Method in brief: as §2
Structure (SMILES),max response [1] [%],outcome [2],max response [3] [%],"activity change, negative = cytotoxicity [4]","activity change, negative = cytotoxicity [5]","activity change, negative = cytotoxicity [6]","activity change, negative = cytotoxicity [7]","activity change, negative = cytotoxicity [8]","activity change, negative = cytotoxicity [9]","activity change, negative = cytotoxicity [10]","activity change, negative = cytotoxicity [11]",max response [2] [%],Potency [4],Potency [5],Potency [6],Potency [7],Potency [8],Potency [9],Potency [10],Potency [11]
CC1OC(OC2C(C)OC(OC3C(OC(=O)C45CCC(C)(C)CC4C4=CCC6C7(C)CCC(OC8OC(C(=O)O)C(O)C(O)C8OC8OC(CO)C(O)C(OC9OC(C)C(O)C(O)C9O)C8O)C(C)(CO)C7CCC6(C)C4(C)CC5)OC(CO)C(O)C3O)C(O)C2O)C(O)C(O)C1O (stereo not drawn),-14.7,inactive,-18.1,1.01% [at 6.55 µM],6.9% [at 6.55 µM],16.9% [at 6.55 µM],0.662% [at 6.55 µM],5.48% [at 6.55 µM],-2.51% [at 6.55 µM],4.23% [at 6.55 µM],11.5% [at 6.55 µM],,,,,,,,,
C[C@@H]([C@@H](O)c1ccc(O)cc1)N1CCC(O)(c2ccccc2)CC1,-0.788,,1.49,,,,,,,,,-1.25,inactive,inactive,inactive,inactive,inactive,inactive,inactive,inactive
C/C=C/c1cc(OC)c2c(c1)[C@@H](C)[C@@H](c1ccc(O)c(OC)c1)O2,-83.1,,-61.9,,,,,,,,,-24.2,inactive,inactive,inactive,inactive,inactive,inactive,inactive,inactive
C=C1CCC2C(C)(C)CCC[C@]2(C)[C@H]1C/C=C(\CO)C(=O)C(=O)O (stereo partly drawn),3.5,,-2.57,,,,,,,,,-9.53,inactive,inactive,inactive,inactive,inactive,inactive,inactive,inactive
C=C1CCC2C(C)(C)C(O)CCC2(C)C1CCC(C)CCOC(C)=O (stereo not drawn),-5.36,,-9.96,,,,,,,,,3.19,inactive,inactive,inactive,inactive,inactive,inactive,inactive,inactive
C/C(=C\C=C\C(C)C1CCC2(C)C3CCC4C(C)(C)C(=O)CCC45CC35CCC12C)C(=O)O (stereo not drawn),-16.2,,-13.8,,,,,,,,,-3.21,inactive,inactive,inactive,inactive,inactive,inactive,inactive,inactive
CCOc1ccc(S(=O)(=O)n2c(C)nc3ccccc32)cc1,-31.1,,-7.13,,,,,,,,,-3.74,inactive,inactive,inactive,inactive,inactive,inactive,inactive,inactive
CC/C=C\[C@H](O)[C@H](O)C1=C(C)C(=O)[C@]2(O1)C(=O)N[C@@](OC)(C(=O)c1ccccc1)[C@@H]2O,-9.21,,1.26,,,,,,,,,7.92,inactive,inactive,inactive,inactive,inactive,inactive,inactive,inactive
CC(C)C(NC(=O)c1ccc2ccccc2n1)C(=O)NC(CC(=O)O)C(=O)COc1c(F)cccc1F (stereo not drawn),-3.62,,-0.522,,,,,,,,,2.53,inactive,inactive,inactive,inactive,inactive,inactive,inactive,inactive
CC1CC(O)/C=C/C(O)C(O)CC(=O)Cc2c(Cl)c(O)cc(O)c2C(=O)O1 (stereo not drawn),-4.28,inactive,-18.1,,,,,,,,,,inactive,inactive,inactive,inactive,inactive,inactive,inactive,inactive
C[C@@H]1CCC/C=C/[C@H]2CC(=O)C[C@@H]2[C@@H](O)/C=C/C(=O)O1,-12.2,,-2.1,,,,,,,,,8.18,inactive,inactive,inactive,inactive,inactive,inactive,inactive,20 µM (active)
CC1=CC(=O)CC(C)(C)C1/C=C/C(C)O[C@@H]1O[C@H](CO)[C@@H](O)[C@H](O)[C@H]1O[C@@H]1OC[C@](O)(CO)[C@H]1O (stereo partly drawn),4.57,,3.26,,,,,,,,,2.75,inactive,inactive,inactive,inactive,inactive,inactive,inactive,inactive
O=C(CC1C(=O)Nc2ccccc21)OC[C@H]1O[C@@H](OCCc2ccc(O)cc2)[C@H](O)[C@@H](O)[C@@H]1O (stereo partly drawn),-16.5,inactive,-0.494,,,,,,,,,,inactive,inactive,inactive,inactive,inactive,inactive,inactive,inactive
COC(=O)[C@@]1(c2ccc(C)cc2)C[C@H]1CN1CCC(O)(c2ccccc2)CC1,-4.07,,-2.42,,,,,,,,,-2.51,inactive,inactive,inactive,inactive,inactive,inactive,inactive,inactive
CC1COC2(OC3CC4C5CC(O[C@@H]6O[C@H](C)[C@@H](O[C@@H]7O[C@@H](C)[C@H](O)[C@@H](O)[C@H]7O)[C@H](O)[C@H]6O)C6CC(O)CCC6(C)C5CCC4(C)C3C2C)C(O)C1 (stereo partly drawn),-23.5,,4.8,,,,,,,,,7.16,inactive,inactive,inactive,inactive,inactive,inactive,inactive,inactive
CON(C)C(=O)[C@H](O)[C@H](Cc1ccccc1)NC(=O)c1cc2cc(Cl)ccc2[nH]1,-24.4,,-9.74,,,,,,,,,5.78,inactive,inactive,inactive,inactive,inactive,inactive,inactive,inactive
Cc1cc(Nc2nc(NC(C)c3ncc(F)cn3)ncc2Cl)n[nH]1 (stereo not drawn),0.354,inactive,-5.45,,,,,,,,,,inactive,inactive,inactive,inactive,inactive,inactive,inactive,inactive
COc1ccc(C2(O)CCC(N3CC[C@@H](NC(=O)CNC(=O)c4cccc(C(F)(F)F)c4)C3)CC2)cn1 (stereo partly drawn),0.0677,,-3.76,,,,,,,,,-12.4,inactive,inactive,inactive,inactive,inactive,inactive,inactive,inactive
O=C1OCC(c2ccccc2)=C1Cc1ccccc1,-5.17,,-8.21,,,,,,,,,-0.0133,inactive,inactive,inactive,inactive,inactive,inactive,inactive,inactive
CC1CCC2(OC1)OC1CC3C4CC=C5CC(O)CC(O[C@@H]6OC[C@@H](O)[C@H](O)[C@H]6O)C5(C)C4CCC3(C)C1(O)C2C (stereo partly drawn),3.49,,-1.3,,,,,,,,,5.9,inactive,inactive,inactive,inactive,inactive,inactive,inactive,inactive
CC1(C)CC[C@]2(C(=O)O[C@@H]3O[C@H](CO[C@@H]4O[C@H](CO)[C@@H](O)[C@H](O)[C@H]4O[C@@H]4O[C@H](CO)[C@H](O)[C@H](O)[C@H]4O)[C@@H](O)[C@H](O[C@@H]4O[C@H](CO)[C@@H](O)[C@H](O)[C@H]4O)[C@H]3O)CC[C@]3(C)C(=CCC4[C@@]5(C)CC[C@H](O[C@@H]6OC[C@@H](O)[C@H](O)[C@H]6O)[C@@](C)(C(=O)O)C5CC[C@]43C)[C@@H]2C1 (stereo partly drawn),-16.1,,1,-13.6% [at 6.55 µM],6.72% [at 6.55 µM],-6.95% [at 6.55 µM],3.44% [at 6.55 µM],0.826% [at 6.55 µM],8.22% [at 6.55 µM],-2.73% [at 6.55 µM],3.06% [at 6.55 µM],4.92,,,,,,,,
CC[C@H]1OC(=O)[C@H](C)[C@@H](O[C@H]2C[C@@](C)(OC)[C@@H](O)[C@H](C)O2)[C@H](C)[C@@H](O[C@@H]2O[C@H](C)C[C@H](N(C)C)[C@H]2O)[C@](C)(O)C[C@@H](C)C(=O)[C@H](C)[C@H]2OC(=O)O[C@@]21C,-4.77,,3.61,,,,,,,,,7.84,inactive,inactive,inactive,inactive,inactive,inactive,inactive,inactive
CCCC(=O)C1CCN(c2ncnc3c2CN(C(=O)c2ccc(-c4ccccc4)cc2)CC3)CC1,-5.72,,-13.2,,,,,,,,,-16.8,inactive,inactive,inactive,inactive,inactive,inactive,inactive,inactive
CC(=O)CC1CCC(C(C)C(=O)OCC(O)CO)O1 (stereo not drawn),-2.79,inactive,-24.7,,,,,,,,,,inactive,inactive,inactive,inactive,inactive,inactive,inactive,inactive
COc1cc(/C=C/C(=O)O[C@H]2[C@H](O)[C@@H](CO)O[C@@]2(CO)O[C@H]2O[C@H](CO)[C@@H](O)[C@H](O)[C@H]2O)ccc1O,-4.81,,1.81,,,,,,,,,1.78,inactive,inactive,inactive,inactive,inactive,inactive,inactive,inactive
COc1ccc([C@@H]2OC[C@H]3[C@@H]2CO[C@@H]3c2ccc(OC3OC(CO)C(O)C(O)C3O)c(OC)c2)cc1OC (stereo partly drawn),-0.266,,-7.42,,,,,,,,,8.67,inactive,inactive,inactive,inactive,inactive,inactive,inactive,inactive
NC(=O)c1csc(C2OC(CO)C(O)C2O)n1 (stereo not drawn),2.41,inactive,-7.35,,,,,,,,,,inactive,inactive,inactive,inactive,inactive,inactive,inactive,inactive
CC(=O)N[C@H](Cc1ccc2ccccc2c1)C(=O)N[C@H](Cc1ccc(Cl)cc1)C(=O)N[C@H](Cc1cccnc1)C(=O)N[C@@H](CO)C(=O)N[C@@H](Cc1ccc(O)cc1)C(=O)N[C@H](CCCNC(N)=O)C(=O)N[C@@H](CC(C)C)C(=O)N[C@@H](CCCN=C(N)N)C(=O)N1CCC[C@H]1C(=O)N[C@H](C)C(N)=O (Ac-[d2Nal][dPhe(4-Cl)][d3Pal]SY[dCit]LRP[dA]-NH2),-5.33,,4.07,,,,,,,,,9.13,inactive,inactive,inactive,inactive,inactive,inactive,inactive,inactive
